In PubChem BioAssay AID1004 (SRMLSC, 2008) one finds viability data, which are given here for 17 compounds.

Calls of active or inactive are those of the source.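 How the source made its calls: active means viability at 10 µM of 29.74% or lower, 3 SD below the compound median; inactive means the rest.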

This experiment can be described thus: viability of HCT116 lacking mutant beta-catenin – cell-based, DP diverse set, validation, pilot screen (AID 1004). The note with it: HCT116 (mutant beta-catenin deleted) viability, CellTiter-Glo, 60 h; at 10 µM; hits give low values. Background: ATP-based viability assays read luminescence as a measure of living cells.
`Cn1c(=O)c2[nH]cnc2n(C)c1=O`: the viability (commonly a read-out of living cells in per cent, often relative to untreated cells) was 100% (inactive).

Consider `Nc1c(N=Nc2ccc(-c3ccc(N=Nc4cc(S(=O)(=O)O)c5ccccc5c4N)cc3)cc2)cc(S(=O)(=O)O)c2ccccc12`, for which the viability was 83% (inactive).

For the compound `C[C@H](CCC(=O)O)[C@H]1CC[C@H]2[C@@H]3CC[C@@H]4C[C@H](O)CC[C@]4(C)[C@H]3CC[C@]12C`, the viability is 102% (inactive).

Take `Cc1cc2c(C(C)C)c(O)c(O)c(C=O)c2c(O)c1-c1c(C)cc2c(C(C)C)c(O)c(O)c(C=O)c2c1O`: the viability is 28.5% (active).

As to `CCCCCCCCCCCCCCCC(=O)OCC(O)C1OC(=O)C(O)=C1O` (configuration not stated), the viability was 100% (inactive).

Regarding `COc1cc([C@@H]2c3cc4c(cc3[C@H](O)[C@H]3COC(=O)[C@H]23)OCO4)cc(OC)c1OC`, the viability was 37.4% (inactive).

Regarding `COc1ccc2cc3[n+](cc2c1OC)CCc1cc2c(cc1-3)OCO2`, the viability is 99.8% (inactive).

Take `C/C=C1/C2C=C(C)CC1(N)c1ccc(=O)[nH]c1C2` (configuration not stated): the viability was 106% (inactive).

Take `Cc1c(C)c2c(c(C)c1O)CCC(C)(COc1ccc(CC3SC(=O)NC3=O)cc1)O2` (configuration not stated): the viability is 92% (inactive).

As to `CCC[C@@H]1C[C@@H](C(=O)NC(C(C)Cl)[C@H]2O[C@H](SC)[C@H](O)[C@@H](O)[C@H]2O)N(C)C1` (some centres not stated), the viability is 95.6% (inactive).

`CN(C)c1ccc(/C=C2\C(=O)Nc3ccccc32)cc1`: the viability was 80.2% (inactive).

Consider `C[C@@H]1CC2C3CCC4=CC(=O)C=CC4(C)[C@@]3(F)[C@@H](O)CC2(C)[C@@]1(O)C(=O)CO` (some centres not stated), for which the viability is 99.5% (inactive).

For the compound `O=c1[nH]cc(F)c(=O)[nH]1`, the viability is 58.1% (inactive).

Consider `CC1=C(/C=C/C(C)=C/C=C/C(C)=C/C=C/C=C(C)/C=C/C=C(C)/C=C/C(=O)[C@]2(C)C[C@@H](O)CC2(C)C)C(C)(C)C[C@H](O)C1`, for which the viability is 95.5% (inactive).

As to `CCn1cc(C(=O)O)c(=O)c2ccc(C)nc21`, the viability is 94.8% (inactive).

With `CCCC[C@@H](C=O)NC(=O)[C@H](CC(C)C)NC(=O)[C@H](CC(C)C)NC(C)=O`, the viability was 8.45% (active).

Take `O=C(O)c1cc([N+](=O)[O-])ccc1NCCCc1ccccc1`: the viability is 99.6% (inactive).
